Hits are enriched below; roughly 19% of the tested compounds scored in any of these assays.
Shiga inhibitor – Shiga toxin inhibition | Vero cells, Shiga toxin protein synthesis inhibition reporter | inhibition, % at 38.7 µM | 9.2% of 290,000 active | AID 2315; in the data active = inhibition mostly above about 28%, no sharp cut-off; inactive = mostly below about 43%
Pf growth 48h – P. falciparum growth inhibition at 48 hours (one generation). P. falciparum luciferase growth in erythrocytes, 48 h. Potency, µM (top dose mostly 28.7 µM), usual class: inhibitors. 5.9% of 310,000 active
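Read-out is firefly luciferase luminescence from an integrated reporter in P. falciparum, so falling signal marks reduced parasite growth. Infected erythrocytes were at 2% hematocrit and 0.1% parasitemia (final) in Albumax-supplemented RPMI 1640.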
AMA1-RON2 inh – AMA1-RON2 (P. falciparum) interaction inhibition; AlphaScreen AMA1-biotinylated RON2 peptide binding; Potency, µM (top dose mostly 58.2 µM), most hits filed as inhibitors; 0.2% of 360,000 active; AID 720542; note: nearly all actives have a fitted effect of over 45% in size
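AMA1 (3D7) with his tag at 25 nM final met compounds first, then biotinylated RON2 peptide at 25 nM; detection used donor plus acceptor beads, 10 µg/mL apiece, read by AlphaScreen after 30 min at room temperature.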
Pf growth 96h – P. falciparum growth inhibition at 96 hours; P. falciparum luciferase reporter growth, 96 h; Potency, µM (doses to about 28.7 µM), hits mostly inhibitors; 6.9% of 320,000 active
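Erythrocytes infected with luciferase-expressing P. falciparum were dispensed at 2% hematocrit and 0.05% parasitemia (final), then incubated with compounds 96 hours at 37 C in 5% CO2. Luminescence after detection reagent addition reported growth.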
SARS PLP yeast – SARS-CoV PLP inhibition in yeast. S. cerevisiae expressing SARS-CoV PLpro, growth rescue. Potency, µM (highest dose often 32.9 µM), hits mostly activators. 0.19% of 330,000 active. AID 485353; calls by dose curve; note: nearly all actives have a fitted effect of over 55% in size
Cycloheximide cs – counter-screen hit for Shiga toxin inhibitors, cycloheximide. 12% of 300,000 active. cell reporter, cycloheximide protein synthesis inhibition counterscreen. AID 2314. max response, %; in the data active = max response mostly above about 13%, no sharp cut-off; inactive = mostly below about 14%; note: read at 38.3 µM for the half of the compounds with a filed dose
Large screens that a line does not name were inactive. Unless noted, calls come from the whole dose curve; as a rule, active = well fitted curve in the direction sought with a large enough effect; inconclusive = small, poorly fitted or top-dose-only effect, or another doubt; inactive = no such curve, though single readings can be large; an effect the other way counts as inactive or inconclusive.

Cc1cc2nc3c(=O)[nH]c(=O)nc-3n(CC(O)C(O)C(O)CO)c2cc1C (stereo not drawn)	Pf growth 48h 13µM, Pf growth 96h 7.6µM (no result: Shiga inhibitor, AMA1-RON2 inh, SARS PLP yeast, Cycloheximide cs)
CCN1CCN(c2ccc(S(=O)(=O)N3CCCCC3)cc2NC(=O)Cc2c(F)cccc2Cl)CC1	Pf growth 48h inconclusive, Pf growth 96h 13µM
O=C(NCc1ccccc1)C1CCCN(C(=O)Nc2ccccc2)C1 (stereo not drawn)	Cycloheximide cs 11
CCc1ccc(C2=NN(C(C)=O)C(c3ccco3)C2)cc1 (stereo not drawn)	Shiga inhibitor 79, Cycloheximide cs 34
COc1ccc(CNc2ccc(C)c(C)c2)c(OC)c1OC	Pf growth 48h inconclusive, AMA1-RON2 inh inconclusive, Cycloheximide cs 24
COC(=O)C[C@H]1CC[C@@H](NC(=O)Nc2c(C)noc2C)[C@@H](CO)O1	none (no result: Shiga inhibitor, Pf growth 48h, Pf growth 96h, SARS PLP yeast, Cycloheximide cs)
CCOc1ccc(CNC(=O)CCCc2cn(C)c3ccccc23)cc1	Pf growth 48h 3.7µM
Cc1[nH]c2ccccc2c1C(c1ccccn1)c1c(C)[nH]c2ccccc12	Pf growth 48h 9.28µM (no result: Pf growth 96h)
c1ccc(COc2ccc(OCCCNC3CCCC3)cc2)cc1	Pf growth 48h inconclusive, Cycloheximide cs 24.9 (no result: Pf growth 96h)
O=C(Nc1ccc2c(c1)CCC2)Nc1ccccc1Cl	Shiga inhibitor 154.9, Pf growth 96h inconclusive, Cycloheximide cs 57.0
O=C(N/N=C/c1cccc(O)c1)c1cc(-c2ccccc2)nc2ccccc12	none
Cc1ccc(-n2cnc3cc(NCc4cccs4)ccc32)cc1	Shiga inhibitor 100, AMA1-RON2 inh inconclusive, Pf growth 96h inconclusive, Cycloheximide cs 53 (no result: Pf growth 48h)
Cc1ccc(NC(=O)CCn2c(=O)[nH]c3ccsc3c2=O)cc1F	Pf growth 48h inconclusive
CC(=O)NS(=O)(=O)c1ccc(NC(=O)C(C)NS(=O)(=O)/C=C/c2ccccc2)cc1 (stereo not drawn)	none (no result: Shiga inhibitor, Pf growth 48h, Pf growth 96h, Cycloheximide cs)
CCN(CC)C(=O)COc1c(-c2ccco2)oc2ccccc2c1=O	Pf growth 48h inconclusive, Pf growth 96h inconclusive
O=C(NCCCn1ccnc1)c1ccc(-c2cccc(C(F)(F)F)c2)o1	none (no result: Shiga inhibitor, Pf growth 48h, Pf growth 96h, Cycloheximide cs)
CCCNC(=O)C1(CC2CC(c3ccccc3)=NO2)CCN(C(=O)CCCCCBr)CC1 (stereo not drawn)	none (no result: Shiga inhibitor, Pf growth 48h, Pf growth 96h, SARS PLP yeast, Cycloheximide cs)
COc1ccc2nc(-c3ccccc3)nc(SCC(=O)NCC3CCCO3)c2c1 (stereo not drawn)	Pf growth 48h inconclusive
NC(=O)c1ccc(NC(=O)COC(=O)C2COc3ccccc3O2)cc1 (stereo not drawn)	none (no result: Shiga inhibitor, Pf growth 48h, Pf growth 96h, Cycloheximide cs)
O=C(NCC1CCCO1)c1cc2cc(Cl)ccc2[nH]1 (stereo not drawn)	Shiga inhibitor 43, Cycloheximide cs 33
COc1cc([N+](=O)[O-])ccc1-c1ccc(/C=N/NC(=O)c2ccccc2O)o1	Pf growth 48h 2.6µM, Pf growth 96h inconclusive (no result: AMA1-RON2 inh)
CC(=O)c1ccc(N2CCN(C(=O)CCS(=O)(=O)c3ccc4c(c3)NC(=O)CS4)CC2)cc1	Shiga inhibitor 55, Pf growth 48h inconclusive, Pf growth 96h inconclusive, Cycloheximide cs 44
CCOC(=O)c1c(-c2ccccc2)cn2c(C)cc(C)nc12	Shiga inhibitor 70.7, Cycloheximide cs 35.0
COc1cc2[nH]c(=S)n(Cc3ccc(C)cc3)c(=O)c2cc1OC	Pf growth 96h 10µM
CC(=O)c1ccc(NS(=O)(=O)c2c(C)cc(C)cc2C)cc1	Shiga inhibitor 73, Cycloheximide cs 38
CCN(CC)C(=O)Cn1cc(/C=C(\C#N)C(=O)N2CCN(c3ccccc3)CC2)c2ccccc21	Pf growth 48h inconclusive, Pf growth 96h 10µM
Oc1ccc2cc(Br)ccc2c1CN1CCCC1	Pf growth 48h inconclusive, Pf growth 96h 4.7µM
O=C(O)c1sccc1Oc1ccc(NS(=O)(=O)c2ccccc2)cc1	none
COCC(C)NCc1cccc2ccccc12 (stereo not drawn)	Pf growth 96h 4.65µM
O=C(COc1ccc(S(=O)(=O)N2CCOCC2)cc1)Nc1ccccc1Cl	Pf growth 48h inconclusive
CCOC(=O)C1CCN(C(=O)CSc2c3c(nc4ccccc24)CCC3)CC1	none
CN(C)c1ccc(N=Cc2nc(-c3ccccc3)oc2O)cc1	Pf growth 48h inconclusive (no result: Pf growth 96h)
Cc1[nH]c2ccccc2c1C(=O)C(C)OC(=O)c1ccc([N+](=O)[O-])o1 (stereo not drawn)	Pf growth 48h 3.3µM, Pf growth 96h inconclusive
COc1ccc(NC(=O)COC(=O)CNS(=O)(=O)/C=C/c2ccccc2)cc1OC	none (no result: Shiga inhibitor, Cycloheximide cs)
C=CCn1c[n+](CC(=O)c2ccc(Br)s2)c2ccccc21	Pf growth 48h inconclusive
CCc1ccc(C(c2c(C)nn(-c3ccccc3)c2N)c2c(C)nn(-c3ccccc3)c2N)cc1	Pf growth 48h 8.3µM, AMA1-RON2 inh inconclusive, Pf growth 96h inconclusive
O=C(O)c1ccc2c(c1)C(=O)N(c1cccc(-c3nc4ccccc4s3)c1)C2=O	Shiga inhibitor 61, Pf growth 96h inconclusive, Cycloheximide cs 49
CN(CC(=O)Nc1cccc2ccccc12)C(=O)c1cccc(S(=O)(=O)N(C)C)c1	Pf growth 48h inconclusive, Pf growth 96h inconclusive
Cc1nnc(N2C(=O)C(=O)/C(=C(/O)c3ccc4c(c3)CC(C)O4)C2c2ccccc2F)s1 (stereo not drawn)	Cycloheximide cs 13.9

Source: PubChem
